Active and inactive are the calls of the source. Rule for the calls: active = hit-call score of the fitted dose curve at least 0.9, where 1 is the maximum; inactive = score below 0.9.
Experiment: APR_HepG2_CellCycleArrest_1hr: Apredica 1-hour HepG2 Assay for Cell Cycle Arrest (AID 2282666)
Conditions: high-content imaging, actives raise or lower the signal
Experimental: APR_HepG2_1hr is a cell-based, multiplexed-readout assay that uses HepG2, a human liver cell line, with measurements taken at 1 hour after chemical dosing in a 384-well plate.APR_HepG2_CellCycleArrest_1hr is one of 10 assay component(s) measured or calculated from the APR_HepG2_1hr assay. It is designed to make measurements of cell phenotype, a form of morphology reporter, as detected with fluorescence intensity signals by HCS Fluorescent Imaging technology.Data from the assay component APR_HepG2_CellCycleArrest_1hr was analyzed into 1 assay endpoint. This assay endpoint, APR_HepG2_CellCycleArrest_1hr, was analyzed with bidirectional fitting relative to DMSO as the negative control and baseline of activity. Using a type of morphology reporter, measures of all nuclear dna for gain or loss-of-signal activity can be used to understand the signaling at the pathway-level as they relate to the gene . Furthermore, this assay endpoint can be referred to as a primary readout, because this assay has produced multiple assay endpoints where this one serves a signaling function. To generalize the intended target to other relatable targets, this assay endpoint is annotated to the cell cycle intended target family, where the subfamily is arrest.
Cells were treated with dimethyl sulfoxide (DMSO) as a solvent control at a final concentration of 0.5% v/v or with compounds in DMSO with a resulting final DMSO concentration of 0.5% v/v. Compound treatment was done at concentrations of 0.39, 0.78, 1.56, 3.12, 6.24, 12.5, 25, 50, 100, and 200 uM in duplicate on each plate. Cells were treated with compounds for 1, 24, or 72 hr. Carbonyl […] m-chloro-phenylhydrazone (CCCP) and taxol were used as positive controls for mitochondrial function and cytoskeletal stability, respectively; DMSO served as the negative control for this experiment. Cells were fixed by the direct addition of 50 uL formaldehyde in Hank's Balanced Salt Solution (HBSS) to a final concentration of 3.7%. After incubation in the fixation medium for 30 min at room temperature (293-298 K), cells were rinsed twice with HBSS and treated with cell permeabilization buffer (16 uL of 0.5% Triton X-100) for 10 min at room temperature (293-298 K) before labeling. For mitochondrial membrane potential and mitochondrial measurements, pre-fixed cells were incubated with 50 uL of MitoTracker Red CMXRos (Invitrogen) at a concentration of 250 nM for 30 min before fixation. In the remaining cases, post-fixed cells were labeled by incubation with a multiplexed mixture of primary antibodies in HBSS for 60 min at room temperature (293-298 K) to detect immunoreactivity of c-Jun (1:500), phospho-histone H3 (1:100), phospho-histone H2A.x (1:200), p53 (1:400), alpha-tubulin (1:200) and Hoechst 33342 (2 ug/mL). Cells were labeled for multiplexed imaging on two separate plates: a) Hoechst 33342, MitoTracker Red, phospho-histone H3, and alpha-tubulin, and b) Hoechst 33342, phospho-histone H2A.x, and c-Jun. A final rinse with HBSS (50 uL) was performed before analysis. The primary and secondary antibodies for the proteins were phospho-histone H3 (rabbit anti-phospho-histone H3 and FITC-donkey anti-rabbit IgG), phospho-histone H2A.x (mouse anti-phospho-histone H2A.x and FITC-donkey anti-mouse IgG), c-Jun (rabbit anti-phospho-c-Jun and Cy3-donkey anti-rabbit IgG), p53 (sheep anti-p53 and Cy5-donkey anti-sheep IgG), alpha-tubulin (mouse anti-alpha-tubulin and Cy5-donkey anti-mouse IgG). These antibodies are available as the CellCiphr HepG2 assay kit (Millipore).Digital images of each well were captured using a Cellomics ArrayScan VTI (Thermo Scientific Cellomics) (0.8 NA objective, 0.63x optical coupler, and XF-93 filter set) at 20x magnification. The images were acquired using the autofocus feature of the ArrayScan instrument, which entails the following steps. First, the camera focuses on channel 1 (Hoechst 33342), where nuclei are identified. Second, a Z offset of 1 um is used for capturing mitochondria (MitoTracker Red). […]

Structure (SMILES) | outcome | AC50
Clc1nc(Cl)nc(Nc2ccccc2Cl)n1 | inactive | 
Cn1c(-c2ccccc2)cc(-c2ccccc2)[n+]1C | inactive | 
N#Cc1c[nH]cc1-c1cccc2c1OC(F)(F)O2 | inactive | 
COCC(=O)N(c1c(C)cccc1C)C(C)C(=O)OC (stereo not given) | inactive | 
Nc1c(Cl)c(F)nc(OCC(=O)O)c1Cl | inactive | 
C=C(C)CN(CC)c1c([N+](=O)[O-])cc(C(F)(F)F)cc1[N+](=O)[O-] | inactive | 
CNC(=O)N(C)c1nnc(C(C)(C)C)s1 | inactive | 
Cc1cnc(C2=NC(C)(C(C)C)C(=O)N2)c(C(=O)O)c1 (stereo not given) | inactive | 
CC(C)=CC1C(C(=O)OCc2coc(Cc3ccccc3)c2)C1(C)C (stereo not given) | inactive | 
CCCCOCN(C(=O)CCl)c1c(CC)cccc1CC | inactive | 
CN=C=S | inactive | 
COc1cc(OC)nc(NC(=O)NS(=O)(=O)c2ncccc2OCC(F)(F)F)n1 | inactive | 
CC1(C)C(C(=O)OC(C#N)c2cccc(Oc3ccccc3)c2)C1(C)C (stereo not given) | inactive | 
O=C1C2CC=CCC2C(=O)N1SC(Cl)(Cl)Cl (stereo not given) | inactive | 
CC1(C)CON(Cc2ccccc2Cl)C1=O | inactive | 
CSC(=O)c1c(C(F)F)nc(C(F)(F)F)c(C(=O)SC)c1CC(C)C | inactive | 
Clc1cccc(C(Cl)(Cl)Cl)n1 | inactive | 
CCCCC(O)(Cn1cncn1)c1ccc(Cl)cc1Cl (stereo not given) | inactive | 
COc1cc(Cl)c(OC)cc1Cl | inactive | 
CC(C)N1C(=O)c2ccccc2NS1(=O)=O |  | 59.2 nM (active)

Structure (SMILES) | outcome | AC50
CCCCC(C#N)(Cn1cncn1)c1ccc(Cl)cc1 (stereo not given) | inactive | 
CC(C)(C)C(=O)C(Oc1ccc(Cl)cc1)n1cncn1 (stereo not given) | inactive | 
CNC(=O)Oc1cccc2ccccc12 | inactive | 
CS(=O)(=O)c1ccc(C(=O)C2C(=O)CCCC2=O)c([N+](=O)[O-])c1 | inactive | 
CCOP(=S)(OCC)Oc1nc(Cl)n(C(C)C)n1 | inactive | 
Cc1cc(C)nc(Nc2ccccc2)n1 | inactive | 
CCN(CC)C(=O)C(C)Oc1cccc2ccccc12 (stereo not given) | inactive | 
CCSC(=O)N1CCCCCC1 | inactive | 
CCCN(CC)CC1COC2(CCC(C(C)(C)C)CC2)O1 (stereo not given) | inactive | 
CCNC(=O)NC(=O)C(C#N)=NOC |  | 39.1 nM (active)
CN/C(=N\[N+](=O)[O-])NCc1cnc(Cl)s1 | inactive | 
CC(C)C1(C)N=C(c2ncccc2C(=O)O)NC1=O (stereo not given) | inactive | 
CC1(C)C(C=C(Cl)Cl)C1C(=O)OC(C#N)c1cccc(Oc2ccccc2)c1 (stereo not given) | inactive | 
COC(=O)NS(=O)(=O)c1ccc(N)cc1 | inactive | 
O=c1n(Cl)c(=O)n(Cl)c(=O)n1Cl | inactive | 
CC(C)NC(=O)N1CC(=O)N(c2cc(Cl)cc(Cl)c2)C1=O | inactive | 
CS(=O)(=O)c1cc(C(F)(F)F)ccc1C(=O)c1cnoc1C1CC1 | inactive | 
CCOC(=O)C(C)OC(=O)c1cc(Oc2ccc(C(F)(F)F)cc2Cl)ccc1[N+](=O)[O-] (stereo not given) | inactive | 
COC(=O)N(C(=O)N1CO[C@@]2(C(=O)OC)Cc3cc(Cl)ccc3C2=N1)c1ccc(OC(F)(F)F)cc1 | inactive | 
CC(C)Nc1nc(Cl)nc(NC(C)C)n1 | inactive | 

— PubChem BioAssay (EPA / NIEHS)
